EWS-Fli inh = EWS/Fli-driven NR0B1 reporter inhibitors, primary screen, A673 cells, NR0B1 luciferase, luminescence, MLPCN library; inhibition, % at 12.6 µM; actives 0.67% (n = 350,000); viability-normalised;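 active = mean inhibition of at least 50% after viability correction, with every replicate also passing that limit; inconclusive = mean reaches 50% but only one of two replicates passes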;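 note: firefly luciferase signal divided by Alamar Blue viability fluorescence both relative to DMSO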
SIRT5 inh = SIRT5 desuccinylase inhibitors, primary screen, biochemical, fluorescence imaging, single point, set 5; Purified SirT5, succinyl-peptide AMC, trypsin-coupled fluorescence; inhibition, % at 15 µM; AID 652115, 2013; NAD-dependent protein deacylase sirtuin-5, mitochondrial (Homo sapiens), Q9NXA8; actives 1.1% (n = 330,000); in the data active = inhibition above about 15%; inconclusive = no clear call, values can overlap the other calls
Target sequence (Q9NXA8 whole entry, looked up): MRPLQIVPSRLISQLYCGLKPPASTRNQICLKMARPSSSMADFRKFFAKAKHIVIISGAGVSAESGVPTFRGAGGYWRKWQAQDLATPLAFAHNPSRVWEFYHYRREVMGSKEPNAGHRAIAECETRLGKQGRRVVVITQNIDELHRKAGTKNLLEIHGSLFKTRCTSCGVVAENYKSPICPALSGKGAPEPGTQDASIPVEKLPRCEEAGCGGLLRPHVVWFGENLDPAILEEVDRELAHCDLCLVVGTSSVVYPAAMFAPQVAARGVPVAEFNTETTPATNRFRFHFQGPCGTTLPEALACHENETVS
PGC1a acetyl inh = inhibitors of PGC1a acetylation signal, primary screen, cell-based, U2OS, AlphaScreen, inhibitor mode; AlphaScreen anti-acetyl-lysine; with virally co-expressed GCN5 acetyltransferase; inhibition, % at 15.6 µM; actives 0.17% (n = 350,000);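 active = every replicate shows inhibition of at least 40%; inconclusive = mean inhibition at least 40% but some replicate below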;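 note: 0% = neutral control wells and 100% = positive control wells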
rRNA inh HTS = reduced GFP signal of wild-type E. coli, primary screen, bacterial rRNA inhibitor project, GFP/RFP fluorescence, OD600, single point | E. coli WT GFP vs humanized-ribosome RFP mutants, 24 h; active compounds read low; DMSO median 0, no signal -100 | GFP signal change (wild-type ribosome), % (test concentration not listed) | actives 1.6% (n = 350,000);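 active = significant combined selectivity score with lowered wild-type GFP, culture density cut under 30%, mutant RFP and density less affected; inactive = any of these conditions unmet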
LGR2 antag = inhibitors of bursicon-induced LGR2 CRE-luciferase signal, primary screen, cell-based, HEK293, CRE-luciferase reporter, bursicon stimulation | Drosophila bursicon receptor LGR2 (rickets) | bursicon-stimulated, 4 h | inhibition, % at 9.99 µM | actives 0.35% (n = 380,000) | AID 720647, 2013;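 active = drop in luminescence signal, shown as inhibition above about 50% in the replicate tests, limit read from the data, passing the limit was not always enough; inconclusive = probably only some replicates passing the limit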;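 note: agonist challenge used bursicon conditioned medium at about half maximal strength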
PAX8 inh HTS = inhibitors of PAX8-driven TPO luciferase reporter, primary screen, RMG-I cells, single concentration; SteadyGlo, 24 h; inhibition, % at 12.6 µM; actives 1.2% (n = 360,000);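 active = mean replicate inhibition at least 60% with every replicate also reaching 60%; inconclusive = only one of the two criteria is met; inactive = mean below 60% and not all replicates reaching 60%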;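 note: luciferase light reporting Pax8 driven TPO promoter activity; plate controls were median of neutral control wells for no effect and mitoxantrone controls for full effect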
* = called active by the depositor; i = inactive; u = inconclusive; x = not tested or not shown; ! = not active in a repeat. An excerpt weighted towards active compounds, which were near 3.4% of everything screened.

SMILES	EWS-Fli inh	SIRT5 inh	PGC1a acetyl inh	rRNA inh HTS	LGR2 antag	PAX8 inh HTS
CN(C)C(=O)c1cccc(-c2ccc(C3[C@H]4CNC[C@@H]3N4CC3CCCCC3)cc2)c1 (stereo partly drawn)	-4	0	2	4	2	5
COc1cc(OC)nc(Oc2ccccc2C(=O)Oc2ccc(Cl)cc2)n1	14	-7	-17	-14	7	x
CC1(C)CC(c2nc(-c3ccc([N+](=O)[O-])cc3)cs2)CCO1 (stereo not drawn)	3	0	4	-42*	0	-25
COc1cc(/C=C2\NC(=O)NC2=O)cc(Br)c1OC	-3	17*	x	1	6	-5
CC1CC(C)CN(S(=O)(=O)c2ccc(NC(=O)c3ccc(=O)[nH]c3)cc2)C1 (stereo not drawn)	64*	2	2	3	0	39
COc1ccc(Cl)cc1C(=O)OCC(=O)c1ccc[nH]1	-2	1	1	-16*	9	-16
O=C(O)C[C@@H]1C[C@H]2c3cc(NC(=O)NC4CCCC4)ccc3O[C@H]2[C@@H](CO)O1	-11	2	1	3	1	-3
COc1ccc(NC(=O)N2C[C@@H]3N[C@H](C2)[C@@H]3c2ccc(-c3ccc(OC)cc3)cc2)cc1	2	2	3	-17	44	93*
CCCCCCCn1c2c(c(=N)c3c1CCC3)CCCC2	63*	-2	-2	-50	x	94*
O=C(N/N=C/c1cccc(Oc2ccccc2)c1)c1ccncc1	2	3	8	-21*	-2	3
O=C(c1ccccn1)N1CC(=O)N2[C@H](CO)[C@@H](c3ccc(C#Cc4ccccc4)cc3)[C@@H]2C1	-11	-2	-2	3	1	x
O=C(/C=C/c1ccc(O)c([N+](=O)[O-])c1)c1ccc2ccccc2c1	-47	-4	x	3	-18	-48
CN(Cc1ccc(Cl)cc1)C(=O)c1ccc(S(=O)(=O)NCc2ccco2)cc1	8	-4	9	5	-5	25
COc1ccc(CN(C)C[C@@H]2Oc3c(NC(=O)CCCCCC(=O)Nc4ccccc4N)cccc3C(=O)N([C@@H](C)CO)C[C@H]2C)cc1	x	2	-11	-5	0	-4
C[C@@H]1CN([C@H](C)CO)C(=O)c2cc(NS(=O)(=O)c3ccccc3)ccc2O[C@@H](C)CCCCO[C@@H]1CN(C)Cc1ccc(C(F)(F)F)cc1	1	0	14	3	19	102*
Cc1ccc(S(=O)(=O)N(C)C[C@H]2Oc3cc(C#Cc4ccncc4)ccc3S(=O)(=O)N([C@@H](C)CO)C[C@@H]2C)cc1	22	10	37	-3	-11	103*
Cc1ccc(S(=O)(=O)N2C[C@@H]3CCCC[C@@H]3[C@@H](C)[C@H]2c2cn(Cc3ccccc3)c3ccccc23)cc1	18	-3	x	4	36	14
COc1ccc(N2CCN(CC(=O)Nc3ccccc3C(=O)NCc3ccccc3)CC2)cc1	9	-1	-20	-29*	2	14
CCOC(=O)CN(C(=O)CSc1nnc(COc2ccc(OC)cc2)n1CC)c1ccccc1	4	-2	-9	-27*	-13	12
N[C@@H](CO)c1nnc([C@H](Cc2ccc(O)cc2)NC(=O)C2CCNCC2)o1	-4	28*	11	8	7	-15
CN(C)C(=O)C[C@H]1CC[C@@H]2[C@H](COC[C@H](O)CN2CC2CC2)O1	-4	0	1	-2	-1	-10
CCCCOC(=O)Nc1ccc2c(C)cc(=O)oc2c1	x	x	-5	x	x	-244
Nc1ccccc1Oc1ncc(C(F)(F)F)cc1Cl	-11	-5	46*	6	-1	x

Bioassay records from PubChem.
